# Shown are actives, neighbours in structure and some others; about 6.7% of the full set was active somewhere.
# PINK1 expr mod = A Quantitative High throughput Screen to Identify Chemical Modulators of PINK1 Expression. hit rate 0.2% among 410,000. PINK1 immunofluorescence, high-content cytometry, 24 h. Potency, µM (highest dose often 76.6 µM), for the others: at the highest dose activation (PINK1 increase), hits mostly activators. AID 624263, 2012; active means well fitted activation curve with a large enough effect; inconclusive means small, poorly fitted or top-dose-only effect; cell line not stated here; further: % of control where 0% means no effect; nearly all actives have a fitted effect of over 65% in size
#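 PINK1 protein level read as immunofluorescence by microplate cytometer in a fixed, stained stable cell line after 24 h exposure to five compound concentrations, with CCCP as control.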
# KB-V1 MDR tox = qHTS assay for MDR1-selective chemotherapeutics: Primary screen using the drug-selected MDR subline cells KB-V1 | KB-V1 MDR cells viability, CellTiter-Glo, 72 h | Potency, µM (series often up to 46.1 µM), most hits filed as cytotoxic | hit rate 3.4% among 400,000 | AID 1347076, 2019; further: on the % scale 0 is the no-effect control and ±100 the full control effect; nearly all actives have a fitted effect of over 60% in size
#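 Cytotoxicity via CellTiter-Glo luminescence after 72 h compound exposure at 37 degrees C. Cells: drug-selected KB-V1 line, DMEM phenol-red free plus 10% FBS. Compounds tested at multiple concentrations; normalized data fitted to concentration-effect curves.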
# MCF10A rereplic = A quantitative high throughput screen for small molecules that induce DNA re-replication in MCF 10a normal breast cells; MCF 10A DNA re-replication, Hoechst nuclear intensity, 48 h; hit rate 2.9% among 350,000; AID 624296, 2012; Potency, µM (highest dose often 46.1 µM), without a hit: at the top dose activity, positive = re-replication, most hits filed as activators; further: % of control where 0% means no effect; nearly all actives have a fitted effect of over 50% in size
# KB-3-1 cytotox = qHTS assay for MDR1-selective chemotherapeutics: Primary screen using the parental adenocarcinoma cell KB-3-1; KB-3-1 viability, CellTiter-Glo ATP luminescence, 72 h; Potency, µM (highest dose often 46.1 µM), hits mostly cytotoxic; hit rate 1.4% among 400,000; further: on the % scale 0 is the no-effect control and ±100 the full control effect; nearly all actives have a fitted effect of over 60% in size
#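 Cytotoxicity in the drug-sensitive parental line KB-3-1 was scored as loss of CellTiter-Glo luminescence following 72 h incubation with compound. Values come from curve fitting of normalized concentration-response data.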
# SW480 rerep = A quantitative high throughput screen for small molecules that induce DNA re-replication in SW480 colon adenocarcinoma cells | SW480 DNA re-replication, Hoechst DNA content imaging, 48 h | hit rate 1.8% among 340,000 | Potency, µM (titrated, usually from 46.1 µM), for inactives: at the highest dose re-replication activation, most hits filed as activators | AID 624297, 2012; further: % of control where 0% means no effect; nearly all actives have a fitted effect of over 55% in size
#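 SW480 cells exposed to compounds for 48 hr at 37 C, 5% CO2, then Hoechst-stained 40 min. Nuclear DNA content imaged by fluorescence scanning (405 nm excitation, 500-530 nm emission); re-replication scored as increased high-intensity nuclei.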
# Active calls of the source: *; i = inactive; u = inconclusive; x = no result shown; ! = not confirmed by another sample; [ ] = dose if it differs, or a comment. Unless noted, the call rests on the fitted dose curve; in most records, active means well fitted curve in the direction sought with a large enough effect; inconclusive means small, poorly fitted or top-dose-only effect, or another doubt; inactive means no such curve, though single readings can be large; an effect the other way counts as inactive or inconclusive. Potency means the concentration at half of the fitted maximal effect.
SMILES,PINK1 expr mod,KB-V1 MDR tox,MCF10A rereplic,KB-3-1 cytotox,SW480 rerep
Cc1cc(-c2ccccc2)n(-c2ccc(C(=O)N3CCN(c4ncccn4)CC3)cc2)n1,2%,2.9µM*,28%,u,20%
CCN(CC)C(=O)C1=C(C)N(Cc2ccc(OC)cc2)C(=O)C(CC(=O)NCc2cccc3ccccc23)C1 (configuration not stated),0%,i,x,i,x
COc1cc(C(=O)/C=C/Nc2ccc(NC(C)=O)cc2)cc(OC)c1OC,4%,21µM*,13µM*,i,2%
Cc1cc(N2CCN(c3cccc(C)c3C)CC2)n2cnnc2n1,1%,x,x,x,x
O=C(Nc1cccc(S(=O)(=O)N2CCCCC2)c1)c1ccc(S(=O)(=O)C(F)F)cc1,0%,7.3µM*,2%,u,-3%
CCN(CC)c1cc(C)c2cc(NC(=O)c3ccccc3OC)ccc2n1,u,u,u,18µM*!,u
CCOc1ccc(NC(=S)NNC(=S)Nc2cccc(C(F)(F)F)c2)cc1,3%,i,u,i,25%
CC(=O)NC1C(=O)N(CCc2ccccc2)c2ccc(Br)cc21 (configuration not stated),3%,5.8µM*,27%,i,2%
COC(=O)c1c(NC(=O)C(C)(C)C)sc2c1C(C(=O)OC)CC2 (configuration not stated),-2%,21µM*,20%,u,-3%[9.22 µM]
C=C1Nc2ccccc2C(=O)N1c1ccc(C(=O)N2CCN(C(=O)c3ccco3)CC2)cc1,0%,i,x,u,x
O=C(NCc1ccccc1F)C1CCCN(C(=O)NC2CCCCC2)C1 (configuration not stated),1%,21µM*,12%,i,-2%
COC(=O)[C@@]12C[C@@H](CC(=O)NCCCCc3ccccc3)C(=O)N(Cc3ccco3)C1=CCC(C)(C)C2,x,u,x,i,x
Nc1[nH]n2c(=O)c3c(nc2c1N=Nc1ccc(Cl)cc1)CCCC3,3%,u,22%,u,-5%
Cc1cccc2cc(C(c3nnnn3CC3CCCO3)N3CCCc4ccccc43)c(=O)[nH]c12 (configuration not stated),21%[38.3 µM],18µM*,0%,i,15%
CCOC(=O)c1c(NC(=O)COc2ncnc3sccc23)sc2c1CCC2,12%[38.3 µM],3.3µM*,25%,i,-1%
COc1cc(/C=C2\SC(=S)N(CCC(=O)N3CCCCC3)C2=O)cc(OC)c1OC,-1%,u,21µM*,u,u
CCc1ccc(OCC(=O)N(Cc2ccco2)Cc2ccco2)cc1,1%,x,x,x,x
Cc1cnc(SCc2ccccn2)nc1C1CCCN(C(=O)c2ccc3c(c2)OCCO3)C1 (configuration not stated),0%,x,x,x,x
Cc1cc(C)c(N2C(=O)CC(Sc3ccccc3N)C2=O)c(C)c1 (configuration not stated),7%,u,x,u,x
COc1ccccc1CCNC(=O)Cc1c(C)c2cc3c(C(C)(C)C)coc3c(C)c2oc1=O,0%,x,x,x,x
CCn1c2ccccc2c2cc(/C=N/NC(=O)c3cc(O)cc(O)c3)ccc21,-1%,i,u,u,-2%
COc1ccc(NC(=O)C2(C)CCN2Cc2cccc(OC)c2OC)cc1OC (configuration not stated),0%,8.2µM*,x,u,x
CCc1ccccc1N(CC)C(=O)C1CCN(c2ncnc3c2nc2n3CCCCC2)CC1,1%,u,23µM*,u,u
Cc1ccc(NC(=O)Cn2c(=O)c(C(F)(F)F)nc3ccccc32)cc1C,5%,i,x,i,x
Cc1ccccc1NC(=O)Cn1nnc2sc3c(c2c1=O)CC(C)(C)OC3,2%,i,4%,i,2%
SMILES,PINK1 expr mod,KB-V1 MDR tox,MCF10A rereplic,KB-3-1 cytotox,SW480 rerep
CN1CCN(c2ccccc2NC(=O)c2ccc(-c3ccc(Br)cc3)o2)CC1,2%,u,4.1µM*,u,8.2µM*
Cc1cccc(Cl)c1NC(=O)N1CCCN(c2nc3ccc(Cl)cc3s2)CC1,3%,u,11%,u,1%
Cn1c(NCc2cccnc2)nc2c1c(=O)n(Cc1ccccc1F)c(=O)n2C,5%[38.3 µM],15µM*,-4%,u,-8%
CC(C)(C)c1ccc(/C=C/C(=O)c2ccc(NC3=NCCCS3)cc2)cc1,0%,u,18µM*,u,u
CCCCCCCCNC(=O)/C(C#N)=C/c1ccc2c(c1)OCCO2,2%,i,u,i,-138%
O=C(CSc1nnnn1-c1cccc(F)c1)NC1CCCCC1,4%,18µM*,-3%,i,-7%
CC1=CC(C)(C)Nc2ccc(OS(=O)(=O)c3ccc(C)cc3)cc21,0%[38.3 µM],15µM*,u,i,-6%
Cc1cc(=O)[nH]c2ccc(O)cc12,x,i,x,i,x
CCN(C(=O)COc1ccc2ccc(=O)oc2c1)C1CCCCC1,-1%,18µM*,0%,i,-6%
Cc1cn(CC(=O)NCCc2ccccn2)c(=O)[nH]c1=O,0%,i,-2%,i,4%
CCn1nnnc1Sc1nc(C)nc2scc(-c3ccccc3)c12,0%,i,x,13µM*,x
Cc1ccccc1OCCOC(=O)c1c(-c2ccccc2)noc1C,4%,u,u,9.2µM*,9.2µM*
COC(=O)c1c(OCc2ccccn2)cc(=O)n2c1CCN(Cc1ccc3c(c1)CCCN3C)CC2,2%,x,x,x,x
COCC(=O)Nc1cc(C(=O)N2CCCCC2c2nccn2C)cc2nc(-c3ccccc3)n(C)c12 (configuration not stated),-1%,x,x,x,x
c1ccc2nccnc2c1,0%,u,x,4.6µM*,x
COc1cc(C2CC(=O)N(c3ccc(C)cc3)C(=O)C2)cc(OC)c1OC,5%,4.6µM*,6.5µM*,4.6µM*,3.7µM*
COc1ccc(OC)c(NS(=O)(=O)c2ccc(SC)cc2)c1,6%,4.1µM*,13µM*,7.3µM*,13µM*
COc1cccc(C(=O)C[n+]2cccc3cc(OC)ccc32)c1,0%,i,-5%,i,10%
CN1CCN(C=NC2=NN(c3cccc(C(F)(F)F)c3)CC2)CC1,-1%,10µM*,6%,u,-3%
COc1ccc(Cl)cc1NC(=O)C1CCCN(c2ncnc3onc(C)c23)C1 (configuration not stated),-1%,u,x,i,x
COc1ccccc1N(C)c1cc2c(c3c1ccn3C)C1CCC2O1 (configuration not stated),29%,i,x,u,x
C=CCN(CC=C)C(=S)NC(=O)c1ccc(-c2ccccc2)cc1,4%,5.8µM*,u,u,4%

# Screens deposited in PubChem by National Center for Advancing Translational Sciences (NCATS).
